From PubChem BioAssay (EPA / NIEHS)
Results filed as inconclusive are left out. Activity calls are given as the source filed them. Rule for the calls, unless noted: active = hit-call score of the fitted dose curve at least 0.9, where 1 is the maximum; inactive = score below 0.9.

Experiments:
[1] = target: Oxysterols receptor LXR-beta (Homo sapiens) (UniProt P55055); experiment: ATG_LXRb_TRANS: Attagene TRANS-FACTORIAL HepG2 Assay for human Liver X Receptor beta (LXRb) (AID 2282981; active = hit-call score of the fitted dose curve at least 0.9, where 1 is the maximum); conditions: HepG2 Attagene TRANS GAL4-LXRb reporter, mRNA
Chain of Oxysterols receptor LXR-beta (Homo sapiens) (P55055 whole entry, looked up, the tested form may be a part): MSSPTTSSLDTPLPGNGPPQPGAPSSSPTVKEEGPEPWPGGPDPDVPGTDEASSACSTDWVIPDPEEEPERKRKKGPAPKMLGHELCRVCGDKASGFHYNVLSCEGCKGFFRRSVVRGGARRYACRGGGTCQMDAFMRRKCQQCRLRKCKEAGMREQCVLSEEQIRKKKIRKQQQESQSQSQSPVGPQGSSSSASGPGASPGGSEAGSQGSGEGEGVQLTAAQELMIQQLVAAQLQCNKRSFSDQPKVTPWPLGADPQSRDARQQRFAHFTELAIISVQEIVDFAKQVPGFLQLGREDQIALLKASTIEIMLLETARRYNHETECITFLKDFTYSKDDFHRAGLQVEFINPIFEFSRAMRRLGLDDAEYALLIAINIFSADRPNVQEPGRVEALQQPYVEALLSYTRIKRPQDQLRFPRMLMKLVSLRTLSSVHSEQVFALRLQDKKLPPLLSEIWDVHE
Method in brief: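 Readout: fluorescent reporter mRNA fragments resolved by capillary electrophoresis after RT-PCR. System: transiently transfected human HepG2, exogenous LXRb-Gal4 chimera driving GAL4-UAS reporter, 24 h dosing. Activity fitted upward against DMSO baseline.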

[2] = ATG_M_06_TRANS: Attagene TRANS-FACTORIAL HepG2 Assay for M06 Transcription Factor (Internal Marker) (AID 2282983; active = hit-call score of the fitted dose curve at least 0.9, where 1 is the maximum;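 note: reporter transcript level by RT-PCR then capillary electrophoresis fluorescence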); conditions: HepG2 Attagene TRANS M06 internal marker reporter
Method in brief: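 Read-out: fluorescent reporter cDNA fragments resolved by capillary electrophoresis after RT-PCR and HpaI cut. Source cells were HepG2 carrying transfected multi-reporter GAL4 constructs, dosed 24 h. Increase over DMSO control analysed.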

[3] = target: Nuclear receptor subfamily 4 group A member 2 (Homo sapiens) (UniProt P43354); experiment: ATG_NURR1_TRANS: Attagene TRANS-FACTORIAL HepG2 Assay for human Nuclear Receptor Related Protein 1 (NURR1) (AID 2282985; active = hit-call score of the fitted dose curve at least 0.9, where 1 is the maximum); conditions: HepG2 Attagene TRANS reporter, mRNA readout
Chain of Nuclear receptor subfamily 4 group A member 2 (Homo sapiens) (P43354 whole entry, looked up, the tested form may be a part): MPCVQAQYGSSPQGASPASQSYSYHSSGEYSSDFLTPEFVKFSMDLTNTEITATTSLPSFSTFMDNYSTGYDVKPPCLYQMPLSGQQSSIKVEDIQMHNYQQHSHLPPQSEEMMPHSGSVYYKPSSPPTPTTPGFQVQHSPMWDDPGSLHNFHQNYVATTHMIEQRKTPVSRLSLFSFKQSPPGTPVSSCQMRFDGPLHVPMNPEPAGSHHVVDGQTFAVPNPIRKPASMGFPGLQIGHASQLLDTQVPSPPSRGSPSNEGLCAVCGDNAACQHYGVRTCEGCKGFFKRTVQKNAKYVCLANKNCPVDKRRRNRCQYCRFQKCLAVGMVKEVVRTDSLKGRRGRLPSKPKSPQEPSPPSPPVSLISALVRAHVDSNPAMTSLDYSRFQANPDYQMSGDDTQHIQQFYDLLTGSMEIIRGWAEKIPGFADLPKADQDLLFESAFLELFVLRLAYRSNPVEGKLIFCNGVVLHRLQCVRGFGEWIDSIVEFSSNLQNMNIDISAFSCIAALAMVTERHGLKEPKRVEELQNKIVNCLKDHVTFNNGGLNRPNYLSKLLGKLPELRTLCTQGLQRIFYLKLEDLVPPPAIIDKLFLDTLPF
Method in brief: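 Read-out: reporter mRNA induction by RT-PCR plus capillary electrophoresis with fluorescence detection, after 24 h dosing of transfected HepG2 cells. Exogenous NR-Gal4 chimera activity drives GAL4-UAS reporter; activity fitted upward versus DMSO.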

[4] = target: Transcriptional activator Myb (Homo sapiens) (UniProt P10242); experiment: ATG_Myb_CIS: Attagene CIS-FACTORIAL HepG2 Assay for human Myeloblastosis (Myb) Proto-Oncogene Transcription Factor (AID 2282986); conditions: HepG2 Attagene CIS-FACTORIAL Myb reporter transcription; actives raise or lower the signal
Chain of Transcriptional activator Myb (Homo sapiens) (P10242 whole entry, looked up): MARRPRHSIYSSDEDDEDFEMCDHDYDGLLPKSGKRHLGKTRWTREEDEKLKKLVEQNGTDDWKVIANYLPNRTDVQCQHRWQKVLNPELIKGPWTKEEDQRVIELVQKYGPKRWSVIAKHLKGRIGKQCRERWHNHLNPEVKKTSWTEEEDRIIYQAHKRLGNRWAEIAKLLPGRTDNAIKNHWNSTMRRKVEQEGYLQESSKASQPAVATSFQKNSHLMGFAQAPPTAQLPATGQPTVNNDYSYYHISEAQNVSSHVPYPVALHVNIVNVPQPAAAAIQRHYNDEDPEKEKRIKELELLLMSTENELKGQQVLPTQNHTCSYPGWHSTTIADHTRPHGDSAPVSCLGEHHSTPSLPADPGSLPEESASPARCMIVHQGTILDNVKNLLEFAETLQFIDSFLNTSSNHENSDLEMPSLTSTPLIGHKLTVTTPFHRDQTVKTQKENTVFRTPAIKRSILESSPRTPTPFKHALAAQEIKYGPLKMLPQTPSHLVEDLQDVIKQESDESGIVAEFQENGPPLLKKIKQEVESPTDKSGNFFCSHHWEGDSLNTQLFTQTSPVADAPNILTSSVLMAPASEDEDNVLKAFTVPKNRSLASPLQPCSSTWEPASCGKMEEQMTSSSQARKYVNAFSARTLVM
Method in brief: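 Steps: transfect HepG2 with cis-regulated reporter units; dose with chemical for 24 h; isolate RNA, reverse-transcribe, PCR-amplify and FAM-label reporter sequences; digest with HpaI; resolve by capillary electrophoresis. Activity fitted in both directions relative to DMSO.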

[5] = ATG_NFI_CIS: Attagene CIS-FACTORIAL HepG2 Assay for human Nuclear Factor I (NFI) (AID 2282989); conditions: HepG2 cis-regulatory reporter, NFI response element transcription; actives raise or lower the signal
Method in brief: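 Reporter transcription driven by endogenous transcription factors in HepG2 cells; 24 h treatment. Quantitation by labelled RT-PCR fragments on capillary electrophoresis, gain- or loss-of-signal relative to DMSO.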

[6] = target: Myc proto-oncogene protein (Homo sapiens) (UniProt P01106); experiment: ATG_Myc_CIS: Attagene CIS-FACTORIAL HepG2 Assay for human Myelocytomatosis (Myc) Proto-Oncogene Transcription Factor (AID 2282990); conditions: HepG2, Attagene cis-reporter transcription factor activity; actives raise or lower the signal
Chain of Myc proto-oncogene protein (Homo sapiens) (P01106 whole entry, looked up, the tested form may be a part): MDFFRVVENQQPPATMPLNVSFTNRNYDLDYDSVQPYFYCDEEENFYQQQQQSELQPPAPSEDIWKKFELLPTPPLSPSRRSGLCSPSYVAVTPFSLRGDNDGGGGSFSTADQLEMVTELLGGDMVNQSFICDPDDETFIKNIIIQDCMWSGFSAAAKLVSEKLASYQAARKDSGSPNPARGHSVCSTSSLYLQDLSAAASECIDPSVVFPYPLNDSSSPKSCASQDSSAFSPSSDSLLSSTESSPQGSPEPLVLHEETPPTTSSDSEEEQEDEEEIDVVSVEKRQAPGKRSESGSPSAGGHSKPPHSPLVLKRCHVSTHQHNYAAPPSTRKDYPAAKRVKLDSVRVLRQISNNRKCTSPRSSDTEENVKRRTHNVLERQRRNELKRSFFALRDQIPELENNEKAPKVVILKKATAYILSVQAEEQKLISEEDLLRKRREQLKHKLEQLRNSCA
Method in brief: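 Fluorescence intensity of reporter-specific cDNA fragments, separated by capillary electrophoresis, gives the signal. Transfected HepG2 cells carrying cis-promoter reporter constructs are incubated with compound for 24 h; DMSO serves as baseline.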

[7] = ATG_NF_kB_CIS: Attagene CIS-FACTORIAL HepG2 Assay for human Nuclear Factor Kappa B (NF-kB) (AID 2282991); conditions: HepG2 Attagene cis-factorial NF-kB reporter mRNA; actives raise or lower the signal
Method in brief: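 Endogenous transcription factor activity in HepG2 was captured via cis-regulated reporter constructs; after 24 h dosing, reporter mRNA was reverse-transcribed, amplified, fluorescently labelled and sized by capillary electrophoresis, with activity fitted bidirectionally relative to DMSO.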

[8] = ATG_NRF2_ARE_CIS: Attagene CIS-FACTORIAL HepG2 Assay for human Nuclear Factor Erythroid 2 Related Factor 2 (NFR2) response to Antioxidant Response Elements (ARE) (AID 2282992); conditions: HepG2 Attagene ARE/NRF2 reporter, transcription factor activity; actives raise or lower the signal;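 for AC50: reporter mRNA level measured by RT-PCR and capillary electrophoresis fluorescence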
Method in brief: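 Readout: reporter mRNA quantified by RT-PCR plus FAM-labelled primer extension, HpaI digestion and capillary electrophoresis, 24 h after dosing transfected HepG2 cells. Gain or loss of signal is fitted bidirectionally against DMSO baseline.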

[9] = ATG_Oct_MLP_CIS: Attagene CIS-FACTORIAL HepG2 Assay for human Octamer-Binding Transcription Factor (Oct) (AID 2282993); conditions: HepG2 Attagene cis-factorial Oct reporter, mRNA; actives raise or lower the signal
Method in brief: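 Transfected HepG2 cells, 24 h treatment. Reporter mRNA quantified by RT-PCR–capillary electrophoresis; bidirectional fitting against DMSO.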

[10] = target: Cellular tumor antigen p53 (Homo sapiens) (UniProt P04637); experiment: ATG_p53_CIS: Attagene CIS-FACTORIAL HepG2 Assay for human p53 Transcription Factor (AID 2282994); conditions: HepG2 p53 cis-element reporter, Attagene mRNA; actives raise or lower the signal
Chain of Cellular tumor antigen p53 (Homo sapiens) (P04637 whole entry, looked up): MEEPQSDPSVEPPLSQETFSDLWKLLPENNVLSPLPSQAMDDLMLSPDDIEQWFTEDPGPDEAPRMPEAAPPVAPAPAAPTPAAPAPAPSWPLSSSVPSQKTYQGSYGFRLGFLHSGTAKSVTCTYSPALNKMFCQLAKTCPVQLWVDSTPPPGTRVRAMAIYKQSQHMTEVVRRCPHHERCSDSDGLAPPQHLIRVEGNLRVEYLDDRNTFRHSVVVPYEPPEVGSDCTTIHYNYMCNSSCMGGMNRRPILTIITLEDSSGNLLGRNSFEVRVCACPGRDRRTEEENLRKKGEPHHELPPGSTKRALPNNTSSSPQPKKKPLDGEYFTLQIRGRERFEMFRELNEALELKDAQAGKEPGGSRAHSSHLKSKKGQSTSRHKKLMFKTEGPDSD
Method in brief: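 Read-out: reporter mRNA by RT-PCR plus capillary electrophoresis with fluorescence detection. Human HepG2 liver cells carried transfected multi-reporter cis-element constructs, dosed 24 h. Gain or loss of signal fitted bidirectionally against DMSO control.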

[11] = BSK_3C_TissueFactor: BioMAP Diversity Plus: 3C Assay for Tissue Factor Biomarker Activity (AID 2282997); conditions: BioMAP 3C HUVEC, tissue factor biomarker readout; actives raise or lower the signal
Method in brief: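 HUVEC, 3C system, 24 h post-dose; Tissue Factor by ELISA; bidirectional fit vs DMSO baseline.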

[12] = BSK_3C_uPAR: BioMAP Diversity Plus: 3C Assay for Urokinase-type plasminogen activator receptor (uPAR) Biomarker Activity (AID 2282998); conditions: BioMAP 3C HUVEC, uPAR biomarker ELISA; actives raise or lower the signal
Method in brief: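 Readout: ELISA for surface uPAR. System: human umbilical vein endothelial primary cells, 24 h after chemical exposure. Analysis: bidirectional fit, DMSO baseline.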

[13] = BSK_3C_VCAM1: BioMAP Diversity Plus: 3C Assay for Vascular cell adhesion molecule 1 (VCAM1) Biomarker Activity (AID 2282999); conditions: BioMAP 3C HUVEC, VCAM1 ELISA, cytokine-stimulated; actives raise or lower the signal
Method in brief: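 HUVEC primary cells, 24 h compound exposure; VCAM-1 by ELISA; gain/loss of signal fitted bidirectionally vs DMSO baseline.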

[14] = BSK_4H_Eotaxin3: BioMAP Diversity Plus: 4H Assay for Eotaxin 3 Biomarker Activity (AID 2283000); conditions: primary human endothelial cells (HUVEC); actives raise or lower the signal
Method in brief: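 Readout is Eotaxin-3 (CCL26) level by ELISA in primary human umbilical vein endothelial cells harvested 24 h after chemical exposure; activity fitted in both directions against DMSO control.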

[15] = ATG_M_32_TRANS: Attagene TRANS-FACTORIAL HepG2 Assay for M32 Transcription Factor (Internal Marker) (AID 2282984; active = hit-call score of the fitted dose curve at least 0.9, where 1 is the maximum;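 note: transcript level of a background control reporter unit measured by RT-PCR and capillary electrophoresis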); conditions: HepG2 Attagene TRANS M32 internal marker reporter
Method in brief: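 Read-out: fluorescent reporter cDNA fragments resolved by capillary electrophoresis after RT-PCR of total RNA. Transfected HepG2 cells were exposed to chemical for 24 h. Activity scored in the positive direction relative to DMSO.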

[16] = target: Nuclear respiratory factor 1 (Homo sapiens) (UniProt Q16656); experiment: ATG_NRF1_CIS: Attagene CIS-FACTORIAL HepG2 Assay for human Nuclear Respiratory Factor 1 (NRF1) Orphan Gene (AID 2282987); conditions: HepG2 NRF1 cis-element reporter, Attagene multiplex; actives raise or lower the signal
Chain of Nuclear respiratory factor 1 (Homo sapiens) (Q16656 whole entry, looked up, the tested form may be a part): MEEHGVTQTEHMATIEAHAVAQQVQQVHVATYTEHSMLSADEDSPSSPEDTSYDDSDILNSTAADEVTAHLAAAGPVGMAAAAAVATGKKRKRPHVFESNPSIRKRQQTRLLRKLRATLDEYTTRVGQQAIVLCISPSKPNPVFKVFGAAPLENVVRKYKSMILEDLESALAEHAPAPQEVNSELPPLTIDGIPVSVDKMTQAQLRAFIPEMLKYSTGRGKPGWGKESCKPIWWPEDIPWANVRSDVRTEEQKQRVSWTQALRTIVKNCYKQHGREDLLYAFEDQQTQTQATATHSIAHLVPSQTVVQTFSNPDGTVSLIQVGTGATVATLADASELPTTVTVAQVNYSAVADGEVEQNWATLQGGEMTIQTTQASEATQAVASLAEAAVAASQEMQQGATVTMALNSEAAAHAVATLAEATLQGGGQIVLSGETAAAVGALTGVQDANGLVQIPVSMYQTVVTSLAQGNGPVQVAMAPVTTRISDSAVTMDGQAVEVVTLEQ
Method in brief: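 Fluorescence intensity of labelled reporter cDNA fragments, resolved by capillary electrophoresis, served as readout for NRF1 cis-element activity. Transiently transfected HepG2 cells were dosed for 24 hours; activity in either direction was fitted against DMSO negative control.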

[17] = target: Hepatocyte nuclear factor 4-alpha (Homo sapiens) (UniProt P41235); experiment: ATG_HNF4a_TRANS: Attagene TRANS-FACTORIAL HepG2 Assay for human Hepatocyte Nuclear Factor 4 alpha (HNF4a) (AID 2282982; active = hit-call score of the fitted dose curve at least 0.9, where 1 is the maximum); conditions: HepG2 HNF4a transactivation reporter, mRNA readout
Chain of Hepatocyte nuclear factor 4-alpha (Homo sapiens) (P41235 whole entry, looked up): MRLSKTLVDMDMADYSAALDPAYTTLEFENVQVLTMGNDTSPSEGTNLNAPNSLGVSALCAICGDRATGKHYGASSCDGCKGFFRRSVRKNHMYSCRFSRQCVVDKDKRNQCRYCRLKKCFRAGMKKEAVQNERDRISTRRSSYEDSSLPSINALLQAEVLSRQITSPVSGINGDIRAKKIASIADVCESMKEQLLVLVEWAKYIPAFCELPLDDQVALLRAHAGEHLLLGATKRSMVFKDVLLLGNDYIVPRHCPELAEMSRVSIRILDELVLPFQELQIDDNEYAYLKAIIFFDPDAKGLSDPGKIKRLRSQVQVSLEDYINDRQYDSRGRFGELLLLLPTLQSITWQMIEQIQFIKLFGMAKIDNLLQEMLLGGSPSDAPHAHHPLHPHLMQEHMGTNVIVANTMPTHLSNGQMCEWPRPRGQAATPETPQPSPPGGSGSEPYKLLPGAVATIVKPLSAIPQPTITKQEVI
Method in brief: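 Transient MRTU transfection of HepG2, 24 h dosing. Readout: reporter mRNA via RT-PCR + capillary electrophoresis, fluorescence; activity fit upward relative to DMSO control.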

Measured: AC50

Nc1ncc([N+](=O)[O-])s1
inactive: [1] | [2] | [3] | [4] | [5] | [6] | [7] | [9] | [10] | [12] | [13] | [14]
active: [8] 73.2 µM | [11] 12.2 µM

NNC(=S)NN
inactive: [1] | [2] | [15] | [4] | [16] | [5] | [6] | [7] | [8] | [9]

Cn1sc(Cl)cc1=O
inactive: [2] | [15] | [4] | [16] | [5] | [6] | [9] | [10] | [12]
active: [7] 139 µM | [8] 135 µM | [11] 16.2 µM | [13] 36.1 µM | [14] 28.2 µM

Nc1cccc(Cl)c1
inactive: [1] | [15] | [3] | [4] | [16] | [5] | [6] | [7] | [8] | [9] | [10]

CCCCCCCCC(=O)NCc1ccc(O)c(OC)c1
active: [5] 151 µM | [8] 38.3 µM
inactive: [17] | [2] | [15] | [3] | [4] | [16] | [6] | [7] | [9] | [11] | [12] | [13] | [14]

C=C(C)C(=O)[O][Sn]([CH2]CCC)([CH2]CCC)[CH2]CCC
active: [3] 0.00168 µM | [8] 0.26 µM | [9] 0.412 µM | [11] 0.148 µM | [12] 0.148 µM | [13] 0.148 µM | [14] 0.254 µM
inactive: [17] | [2] | [4] | [16] | [5] | [6] | [7] | [10]

CNC
inactive: [1] | [15] | [3] | [4] | [16] | [5] | [6] | [7] | [8] | [9]

CC(Br)C(=O)O (centres undefined)
inactive: [17] | [15] | [4] | [5] | [6] | [7] | [8] | [9] | [10]

CCOP(=O)(CN(CCO)CCO)OCC
inactive: [1] | [2] | [15] | [3] | [4] | [16] | [5] | [6] | [7] | [8] | [9]
